Drawing on PubChem BioAssay (NCI), this text covers growth for 37 compounds.

The structures appear in SMILES notation. About 83,000 compounds went through this panel and 20% of them were active in at least one assay; those are over-represented in the sample as a whole.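 Activity criterion: percent growth below 10, measured after cells in 96-well plates were exposed to a single compound concentration for 48 hours.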 Active and inactive are the calls of the source.

In this experiment the test system is HL-60(TB) leukemia. Put plainly: NCI-60 one-dose screen, 48 h (100 = growth as untreated, 0 = no growth, -100 = all killed). The conditions noted are these: 10 µM unless noted.
As for `O=C(O)c1c([N+](=O)[O-])cnc2ccccc12`, the growth was 92.4% (inactive).
In the case of `COc1cc(/C=C/C(=O)/C=C/c2ccc(-n3ccnc3)cc2)ccc1O`, the growth is 36.2% (inactive).
The figure for `COc1cc(-c2[nH]ncc2Nc2ccc(Cl)cc2)cc(OC)c1OC` is 42.3% (inactive); for `CCCCCCCCCCCCCCCCOc1ccc(C)cc1` it is 134% (inactive); for `FC(F)(F)c1cn(CCN2CCOCC2)c2ncnc(Cl)c12` it is -68.6% (active).
The figure for `COc1ccc(/C=C(/C(=O)n2cnnn2)c2cc(OC)c(OC)c(OC)c2)cc1` is 4.64% (active); for `CC(C)CCC[C@@H](C)[C@H]1CC[C@H]2[C@@H]3CC=C4N(c5ccccc5)C(=O)CC[C@]4(C)[C@H]3CC[C@]12C` it is 90.9% (inactive); for `CCCCCCN1C(=O)/C(=c2\sc3n(c2=O)C2C(NN=3)N(CC)C(=O)N2CC)c2ccccc21` (configuration not stated) it is 42.2% (inactive).
Regarding `Nc1ccc(Cl)c2c(=O)c3ccccc3[nH]c12`, the growth was 63.7% (inactive).
For `CCC(C)(C)c1ccc(Nc2ccc(Nc3ccc(C(C)(C)CC)cc3)cc2)cc1`, the growth was 47.5% (inactive).
The figure for `Oc1ccccc1-c1nnc(CNc2ccc(Cl)cc2)o1` is 4.56% (active).
For the compound `COc1ccc(/C=C2\C=C(c3ccccc3)N(CCc3ccccc3)C2=O)cc1OC`, the growth is 19.6% (inactive).
For the compound `CCOC(=O)Cn1c(=O)c2c3ccccc3n(C)c2n2nnc(-c3ccccc3)c12`, the growth was 68.5% (inactive).
Consider `O=C(C[C@@H](C(=O)NCc1cccc(C(F)(F)F)c1)N1C(=O)[C@@H](N2C(=O)OC[C@@H]2c2ccccc2)[C@H]1/C=C/c1ccccc1)NC1CCN(Cc2ccccc2)CC1`, for which the growth is 55.3% (inactive).
For `O=C(NNC(=O)c1ccc([N+](=O)[O-])cc1)c1ccc([N+](=O)[O-])cc1`, the growth is 88.3% (inactive).
As for `C=CCC(CCC(CC=C)C(=O)OCC)C(=O)OCC` (configuration not stated), the growth was 99.8% (inactive).
Consider `CSc1nc(-c2cccs2)c2c(N)[nH]nc2n1`, for which the growth was 85.3% (inactive).
Turning to `CN(C)c1ccc(/C=C/c2cc[n+](C)c(/C=C/c3ccc(N(C)C)cc3)c2)cc1`, the growth was -56.3% (active).
Regarding `COc1nc(N)nc(-n2c(-c3ccc(C)cc3)nc3ccccc32)c1NCc1ccc(C)cc1`, the growth is 101% (inactive).
For `CCc1c(C(=O)NCc2c(O)ccc3cccc(O)c23)[nH]c(C)c1C(C)=O`, the growth was 41.5% (inactive).
As to `CCOC(=O)[C@@H](Cc1ccccc1)NC(=O)c1[nH]c2ccc(Cl)cc2c(=O)c1C`, the growth is 104% (inactive).
Consider `C=C(C)[C@@H]1CC[C@]2(C=O)CC[C@]3(C)[C@H](CC[C@@H]4[C@@]5(C)C/C(=C/c6cccnc6)C(=O)C(C)(C)[C@@H]5CC[C@]43C)[C@@H]12`, for which the growth is 25.9% (inactive).
In the case of `O=C1Cc2cc(O)ccc2O1`, the growth was 100% (inactive).
Regarding `CC(C)(C)CC(C)(C)Nc1c(-c2c(O)c3ccccc3oc2=O)nc2sc3ccccc3n12`, the growth was 21.6% (inactive).
`O=C(c1c[nH]c2ccccc12)c1n[nH]c(=S)n1-c1cccc(Br)c1`: the growth is 88.8% (inactive).
The figure for `CCOC(=O)c1cc(C(=O)c2ccc(OC)c(OC)c2)n2c1ccc1ccccc12` is 99.8% (inactive); for `Cc1nc2ccccc2c(/C=C/c2ccc(Cl)cc2)c1C(=O)/C=C/c1ccc(C(F)(F)F)cc1` it is -37% (active).
As to `COc1ccc(-c2nc(/C=C3\SC(=NCc4ccccc4)NC3=O)c3ccccn23)cc1`, the growth was -7.59% (active).
As for `COc1ccc(/C=C/C(=O)c2ccc(Nc3nc(Nc4ccc(F)cc4)nc(Nc4ccc(Cl)cc4)n3)cc2)cc1`, the growth is -0.226% (active).
In the case of `C=C1C(=O)O[C@H]2[C@H]1CC/C(COC(=O)c1ccc(Br)cc1)=C\CC[C@@]1(C)O[C@@H]21`, the growth is -45.6% (active).
Regarding `O=c1nc(-c2ccccc2)c2cc(-c3ccc(N4CCOCC4)cc3)ccc2[nH]1`, the growth is 63.5% (inactive).
Regarding `COc1ccc(C2CC(n3ccnc3)c3cc(OC)c(OC)c(OC)c32)cc1O` (configuration not stated), the growth is 83.6% (inactive).
On to `CN(C(=O)c1ccccc1)N(C)C(=O)c1ccccc1`, for which the growth is 92.8% (inactive).
The figure for `CN(C)c1ccc2cc(-c3cc4c(oc3=O)-c3ccccc3OC4O)c(=O)oc2c1` (configuration not stated) is -66.5% (active).
In the case of `COc1ccc(-c2cc(=O)[nH]c3c(OC)c4ccccc4c(OC)c23)cc1`, the growth was -19.8% (active).
`COC(=O)C1=NNC(=S)N(c2cc(C)[nH]n2)C(=O)C1`: the growth was 100% (inactive).
The figure for `COc1ccc(-c2nn(-c3cccc(NC(=O)Nc4cc(C(F)(F)F)cc(C(F)(F)F)c4)c3)cc2-c2ccncc2)cc1Cl` is -25.4% (active).
